Screens as filed in PubChem.
Rows were chosen to be rich in hits. Some 2.9% of all compounds tested hit in one or more screens of this group.
DNA FID counter = compounds displacing fluorescent DNA intercalator, primary screen, artefact control for HCV NS3 helicase inhibitor project, biochemical, FID fluorescence | inhibition, % at 7.9 µM | 290,000 compounds, 0.17% hits | DNA fluorescent intercalator displacement; in the data active means inhibition above about 37%;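 further: 0% = vehicle and 100% = reference compound; higher means more ethidium bromide displaced from hairpin DNA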
dFosB act = activators of delta FosB homodimer, primary screen, biochemical, fluorescence polarization, TAMRA-CDK5 oligo, single point; Protein FosB (Mus musculus), P13346; purified delta FosB; percent of positive-control signal above neutral wells; activation, % at 25 µM; 340,000 compounds, 0.99% hits;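 active means mean activation above about 17%, with every replicate also reaching it, limit read from the data, passing the limit was not always enough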
MEKK2wt PB1 HTS = modulators of MEK5 binding to wildtype MEKK2, primary screen, biochemical, multiplex bead flow cytometry, Alexa488-MEK5. Mitogen-activated protein kinase kinase kinase 2 (Homo sapiens), Q9Y2U5. 290,000 compounds, 1.1% hits. binding response (% of control), % at 10 µM. Alexa488-MEK5 binding to MEKK2 WT; actives lie on both sides; in the data active means binding response below about 67% or above about 130%
MEKK2 mut-MEK5 = MEK5 binding signal on mutant MEKK2 PB1, primary screen, biochemical, multiplex bead flow cytometry, Alexa488-MEK5; Alexa488-MEK5 binding to MEKK2 mutant; percent response, % at 10 µM; 290,000 compounds, 0.35% hits; in the data active means percent response above about 24%, passing the limit was not always enough
MEKK3 PB1 HTS = modulators of MEKK3-MEK5 PB1 binding, primary screen, biochemical, wildtype MEKK3, multiplex bead flow cytometry, Alexa488-MEK5 | bead-based flow cytometry, Alexa488-MEK5 binding to MEKK3; actives lie on both sides; 0 = blocked by unlabeled MEK5, 100 = vehicle | binding response (% of control), % at 10 µM | 290,000 compounds, 1.4% hits | AID 1529, 2009;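 active means binding response more than 3 SD above or below the average of its plate-row segment, actives on both sides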;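 further: Alexa488 bead fluorescence after subtracting the streptavidin-only scavenger bead signal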
Target sequence (Q99759 whole entry, looked up): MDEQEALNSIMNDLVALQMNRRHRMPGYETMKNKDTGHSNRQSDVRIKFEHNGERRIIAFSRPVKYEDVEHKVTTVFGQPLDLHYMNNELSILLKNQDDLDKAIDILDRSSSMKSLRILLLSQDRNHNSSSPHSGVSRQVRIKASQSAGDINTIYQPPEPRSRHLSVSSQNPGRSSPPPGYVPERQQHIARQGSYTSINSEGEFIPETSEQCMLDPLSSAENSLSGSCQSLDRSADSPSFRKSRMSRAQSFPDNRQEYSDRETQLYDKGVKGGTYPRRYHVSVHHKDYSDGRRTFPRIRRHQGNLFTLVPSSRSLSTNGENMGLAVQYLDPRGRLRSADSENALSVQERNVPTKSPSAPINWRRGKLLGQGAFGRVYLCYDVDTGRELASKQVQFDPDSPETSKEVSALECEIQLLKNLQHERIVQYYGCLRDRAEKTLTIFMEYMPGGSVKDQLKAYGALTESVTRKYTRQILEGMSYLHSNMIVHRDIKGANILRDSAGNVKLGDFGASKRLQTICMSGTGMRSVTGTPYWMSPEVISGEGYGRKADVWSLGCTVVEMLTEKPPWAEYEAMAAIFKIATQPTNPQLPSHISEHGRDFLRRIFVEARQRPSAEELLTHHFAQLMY
MEKK2wt confirm = modulators of MEK5 binding to wildtype MEKK2, confirmation, biochemical, single concentration, multiplex bead flow cytometry | shares compounds with MEKK3 PB1 HTS | Alexa488-MEK5 binding to MEKK2 WT; actives lie on both sides | binding response (% of control), % at 10 µM | 5,900 compounds, 2.4% hits; in the data active means binding response below about 16% or above about 210%; inactive means in between
MEKK2mut-MEK5 = mutant MEKK2 PB1-MEK5 binding signal retest – biochemical, single concentration, multiplex bead flow cytometry, confirmation; AID 1893, 2009; percent response, % at 10 µM; Alexa488-MEK5 binding to MEKK2 mutant; shares compounds with MEKK3 PB1 HTS; 5,900 compounds, 2% hits; in the data active means percent response mostly above about 71%, no sharp cut-off; inactive means mostly below about 38%;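 further: higher means compound restores mutant binding toward wildtype level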
MEKK3 confirm = MEKK3 wild-type PB1 binding to MEK5, inhibitors, confirmation, biochemical, bead multiplex flow cytometry, single concentration, wildtype; shares compounds with MEKK3 PB1 HTS; Alexa488-MEK5 binding to MEKK3; stronger effect = lower value; binding response (% of control), % at 10 µM; 5,900 compounds, 1.8% hits; AID 1894, 2009;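 active means binding response below 72% of control, or above a set upper limit, though filed actives all read lower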;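 further: 100% = DMSO only wells and 0% = binding blocked by excess unlabeled MEK5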
Active calls of the source: *; ? = inconclusive; . = not tested or not shown; [ ] = remark or other dose.

SMILES | DNA FID counter | dFosB act | MEKK2wt PB1 HTS | MEKK2 mut-MEK5 | MEKK3 PB1 HTS | MEKK2wt confirm | MEKK2mut-MEK5 | MEKK3 confirm
COC(=O)c1c(NC(=O)CN(c2ccccc2)S(C)(=O)=O)sc2c1CCCC2 | -20.2 | -3.1 | 108.0 | 2.0 | 161.0* | 98.0 | -6.0 | 100.0
Cc1[nH]c2ccccc2c1C(=O)CN1CCCCC1CCO (stereo unspecified) | 0.9 | -3.7 | 63.0 | -24.0 | 44.0*[inhibitor] | 114.0 | 7.0 | 105.0
COc1ccccc1-c1nnc(SCC(=O)NC2CCS(=O)(=O)C2)n1N (stereo unspecified) | 3.1 | -0.8 | . | . | . | . | . | .
CCn1c(/C=N/Nc2ccc(C(=O)O)cc2)nc2ccccc21 | -3.2 | 4.6 | 107.0 | 0.0 | 133.0* | 99.0 | -2.0 | 98.0
CCOc1ccc(NCc2cccn2-c2nnc(N3CCC(C(=O)NCCCN4CCCCC4)CC3)s2)cc1 | 32.1 | -1.8 | 125.0 | 10.0 | 101.0 | . | . | .
CCC(CC)c1nnc(NC(=O)c2cccnc2SC)s1 | -24.8 | -11.7 | 101.0 | 3.0 | 107.0 | . | . | .
O=[N+]([O-])c1ccc2nc(-c3ccc(OC(F)F)cc3)cn2c1 | 1.6 | -0.9 | 87.0 | -2.0 | 90.0 | . | . | .
CCOC(=O)NC(=O)CSc1nnc(C2CC2)n1Cc1ccco1 | 4.2 | 1.3 | 90.0 | -12.0 | 100.0 | . | . | .
CC(C)C[C@H](NC(=O)c1[nH]cnc1C(=O)N[C@@H](C)c1ccccc1)C(=O)OCc1ccccc1 | . | -8.6 | 1.0*[inhibitor] | 1.0 | 1.0*[inhibitor] | 102.0 | -2.0 | 105.0
C#CCOCCOCCOCCNc1nc(N2CCN(C(=O)[C@H]([C@@H](C)CC)n3cc([C@@H](N)CC(C)C)nn3)CC2)nc(N2CCN(C(=O)[C@H](CCCCN)n3cc([C@@H](N)C(C)CC)nn3)CC2)n1 (stereo partly specified) | 45.5* | ? | 146.0* | 33.0 | 105.0 | 141.0 | 23.0 | 108.0
O=c1[nH]c(NNC(=S)NCc2ccccc2)nc2c1C1(CCCCC1)Cc1ccccc1-2 | -33.7 | 9.3 | 94.0 | -1.0 | 100.0 | . | . | .
COc1ccc(Nc2cc(C(=O)NCc3ccco3)c3ccccc3n2)c(OC)c1 | 0.4 | -1.7 | 107.0 | 1.0 | 133.0* | 99.0 | 0.0 | 101.0
CCn1ccnc1CN1CCC(n2nccc2NC(=O)c2ccccc2OC)CC1 | -1.1 | 3.6 | 105.0 | 7.0 | 103.0 | . | . | .
COc1ccc(S(=O)(=O)N2CCOC23CCN(S(=O)(=O)c2ccc(F)cc2C)CC3)cc1 | . | -5.4 | . | . | . | . | . | .
O=C(COC(=O)c1ccc(Cl)nc1)NCCC1=CCCCC1 | -12.4 | 4.1 | 101.0 | 4.0 | 104.0 | . | . | .
CCN(Cc1ccccc1)S(=O)(=O)c1ccc(C(=O)N(CCCN(C)C)c2nc3cc(OC)ccc3s2)cc1 | . | -14.4 | . | . | . | . | . | .
Nc1ccc2nc(-c3cccc(-c4nc5ccc(N)cc5[nH]4)n3)[nH]c2c1 | 31.1 | ? | 77.0 | -13.0 | 79.0*[inhibitor] | 96.0 | -2.0 | 77.0
O=[N+]([O-])c1ccc(Cl)c(-c2ccc(/C=N/c3c(-c4ccco4)nc4ccccn34)o2)c1 | 7.5 | -7.8 | . | . | . | . | . | .
O=C(COC(=O)c1ccc(Cl)nc1)NC1CCCc2ccccc21 (stereo unspecified) | . | 2.1 | . | . | . | . | . | .
CCCOc1ccc(C(=O)NCC(c2ccco2)N(C)C)cc1OC (stereo unspecified) | 1.8 | -6.1 | 106.0 | 6.0 | 98.0 | . | . | .
CCOc1ccccc1CNC(=O)CCNS(=O)(=O)c1ccc2[nH]c(=O)oc2c1 | -3.9 | 1.8 | 100.0 | 1.0 | 99.0 | . | . | .
CC(C)C(OC(=O)c1nsc(Cl)c1Cl)C(=O)NC(C)(C)C (stereo unspecified) | -11.6 | -12.3 | 102.0 | 3.0 | 102.0 | . | . | .
CCOc1cccc2cc(C(=O)NCc3ccc(F)cc3)c(=N)oc12 | 0.4 | -17.3 | 99.0 | 2.0 | 98.0 | . | . | .
COCCN(C(=O)C1CC1)c1nnc(-c2cccc(C)c2)s1 | -17.5 | -4.4 | 0.0*[inhibitor] | -21.0 | 0.0*[inhibitor] | 109.0 | 15.0 | 110.0
CCC(=O)Nc1nc2ccc(S(C)(=O)=O)cc2s1 | -4.0 | 0.7 | 108.0 | 5.0 | 124.0 | . | . | .
SMILES | DNA FID counter | dFosB act | MEKK2wt PB1 HTS | MEKK2 mut-MEK5 | MEKK3 PB1 HTS | MEKK2wt confirm | MEKK2mut-MEK5 | MEKK3 confirm
COc1ccc(Cl)cc1N(CC(=O)N1CCN(Cc2ccccc2)CC1)S(C)(=O)=O | -19.3 | 1.8 | 112.0 | 5.0 | 125.0* | 106.0 | 0.0 | 102.0
Cc1ccc[n+](CC(=O)Nc2c(Cl)cc(Cl)cc2Cl)c1 | -3.2 | 3.1 | 68.0 | -13.0 | 68.0*[inhibitor] | 100.0 | -3.0 | 98.0
O=C(COc1ccc2ccccc2c1)N[C@@H](C(=O)O)c1ccc(O)cc1 | -20.8 | 1.8 | 100.0 | -2.0 | 98.0 | . | . | .
N=C1/C(=C/c2cccn2Cc2ccc(Cl)cc2)C(=O)N=C2SC=CN12 | -0.2 | 9.3 | 107.0 | -1.0 | 129.0* | 112.0 | 5.0 | 109.0
COc1ccc(N2C(=O)CC(Sc3nc(C)cc(C)c3C#N)C2=O)cc1 (stereo unspecified) | -4.3 | -4.4 | -7.0*[inhibitor] | -3.0 | 1.0*[inhibitor] | 102.0 | 2.0 | 106.0
O=C(/C=C/c1ccc(Cl)cc1)Nn1c(-c2cccs2)nc2ccccc2c1=O | -8.2 | ? | 105.0 | 0.0 | 131.0* | 103.0 | 4.0 | 105.0
O=C(c1ccco1)N1CCN(Cc2cccc3ccccc23)CC1 | -21.8 | -1.3 | 99.0 | -2.0 | 101.0 | . | . | .
CC1CCC(NC(=O)c2ccc(/C=C3\Oc4ccccc4N(C)C3=O)cc2)CC1 (stereo unspecified) | -1.9 | . | 111.0 | 2.0 | 139.0* | 99.0 | 2.0 | 102.0
COc1ccc(N2CC(C(=O)Nc3ccc(S(=O)(=O)N4CCCC4)cc3)CC2=O)cc1 (stereo unspecified) | -29.5 | -10.8 | 94.0 | 1.0 | 100.0 | . | . | .
CN1C(=O)C(Cl)(Cl)C(=O)c2ccccc21 | -0.2 | 1.9 | 104.0 | 2.0 | 100.0 | . | . | .
COc1ccc(C(CCNCc2ccc(N(C)C)cc2)C(C)C)cc1 (stereo unspecified) | 26.5 | 5.1 | 124.0 | 19.0 | 103.0 | . | . | .
CCOc1cccc2sc(N(CCCN(C)C)C(=O)c3ccc(S(=O)(=O)N4CCc5ccccc5C4)cc3)nc12 | 23.0 | 6.8 | 200.0* | 49.0* | 113.0 | 305.0* | 126.0* | 116.0
CN1CCN(c2ncccc2S(=O)(=O)N2CCCCC2)CC1 | 0.9 | -1.7 | 1.0*[inhibitor] | -2.0 | 1.0*[inhibitor] | 98.0 | -3.0 | 101.0
Cc1nn(CC(=O)c2ccccc2)c(=O)c2nn(-c3ccccc3F)c(C)c12 | -25.8 | -5.2 | 102.0 | 2.0 | 109.0 | . | . | .
